Molecules are shown by their SMILES. Where “and” joins values, the source holds several entries; their conditions need not be identical. Identical values can stand only once. Results filed as inconclusive are left out. Calls of active or inactive are those of the source. Unless noted, calls come from the whole dose curve.

A short description of assay [1]: Nuclear factor erythroid 2-related factor 2/antioxidant responsive element (Nrf2/ARE) small molecule agonists: qHTS cell viability counter screen in human keratinocytes (AID 1919968; active = well fitted curve in the direction sought with a large enough effect in the repeat runs; an effect the other way counts as inactive or inconclusive; note: nearly all actives have a fitted effect of over 55% in size; note: potency is the fitted concentration of half-maximal effect). The gist of the method: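 Cells of the KeratinoSens line were plated at 1,500 per well and left for 5 h before compound transfer from DMSO stocks. After a 23 h incubation (37 C, 5% CO2), CellTiter-Fluor was added. Signal was taken as fluorescence intensity 1 h later.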
On the technique in general: Quantitative high-throughput screening tests each substance at several concentrations.

Assay [2] has as its target Gonadotropin-releasing hormone receptor (Homo sapiens) (UniProt P30968). In words: Human gonadotropin-releasing hormone receptor (GnRHR) small molecule agonists, calcium flux assay in GnRHR-HEK293 cells (AID 1920063). Note: nearly all actives have a fitted effect of over 35% in size. Note: potency is the fitted concentration of half-maximal effect. The gist of the method:
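Compounds dissolved in DMSO are pin-transferred onto dye-loaded GnRHR-HEK293 cells, which were seeded 18 h before at 37 C/5% CO2. Calcium signal is read as fluorescence intensity at 1 s intervals for 3 min.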
In general terms: Calcium flux is commonly read through the fluorescence of an indicator in the cells.

Assay [3] deals with KiSS-1 receptor (Homo sapiens) (UniProt Q969F8). In words: Human kisspeptin (KISS1R) small molecule agonists, calcium flux assay in KISS1R-HEK293 cells (AID 1920064; active = well fitted curve in the direction sought with a large enough effect in the repeat runs; an effect the other way counts as inactive or inconclusive; note: potency is the fitted concentration of half-maximal effect). The gist of the method:
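Cell line: HEK293, stable human KISS1R. Dye loading 1 h at 37 C after 18 h culture. Read: kinetic fluorescence, 480/540 nm, 3 min at 1 s intervals.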

Assay [4] in a line: G protein-coupled receptor (GPCR) small molecule agonists, calcium flux assay: HEK293 wild type cell line counter screen (AID 1920065). In a few lines: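 Tox21 10K compounds, 15 concentrations each in triplicate, pin-transferred in DMSO onto dye-loaded cells; kinetic read at 480/540 nm for 3 min, 1 s intervals.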
Assay [5] is described as follows: p53 small molecule agonists, cell-based qHTS assay with human liver microsomes (AID 1963577).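 Note: p53 response element beta-lactamase reporter cells with liver microsomes plus NADPH.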 In a few lines: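 Steps: plate p53RE-bla cells, incubate 5 h at 37 C; add compound in DMSO; add microsomes (0.5 mg/mL final) and NADPH (0.5 mg/mL final); incubate 16 h at 37 C; add LiveBLAzer, 2 h RT; read fluorescence.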
Assay [6] in a line: p53 small molecule agonists, cell-based qHTS assay with rat liver microsomes (AID 1963578). In a few lines: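 Metabolic activation is supplied by rat liver microsomes with NADPH (each 0.5 mg/mL final). p53RE-bla cells incubate with compound 16 h at 37 C; reporter activity is measured by LiveBLAzer fluorescence.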
The nature of assay [7]: p53 small molecule agonists, cell-based qHTS assay with human liver microsomes: qHTS cell viability counter screen (AID 1963579). Note: nearly all actives have a fitted effect of over 45% in size. Note: potency is the fitted concentration of half-maximal effect. In a few lines:
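After the 460/530 nm beta-lactamase read, CellTiter-Glo was added to the same wells and luminescence measured after 30 min at room temperature, giving viability of p53RE-bla cells treated 16 h with compounds plus microsomes and NADPH.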

The target in assay [8] is 5-hydroxytryptamine receptor 2A (Homo sapiens) (UniProt P28223). In words: 5-hydroxytryptamine receptor 2A (HTR2A) small molecule antagonists, cell-based qHTS assay (AID 1963586). Note: nearly all actives have a fitted effect of over 45% in size. Note: potency is the fitted concentration of half-maximal effect. In a few lines:
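CHO cells stably expressing human HTR2A were plated for 18 h at 37 C, then loaded with calcium dye for 1 h. Compounds were preincubated 5 min at room temperature before DOI (4 nM solution) was added. Kinetic fluorescence was read for 3 min.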

Assay [9] has the same target. In words: 5-hydroxytryptamine receptor 2A (HTR2A) small molecule agonists, cell-based qHTS assay (AID 1963587). Note: nearly all actives have a fitted effect of over 30% in size. Note: potency is the fitted concentration of half-maximal effect. In a few lines: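 Kinetic calcium-flux fluorescence (2 min, 1 sec intervals) after compound addition in agonist mode. HTR2A-CHO cells were cultured 18 h, then dye-loaded 1 h at 37 C.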
Assay [10] has as its target Muscarinic acetylcholine receptor M1 (Homo sapiens) (UniProt P11229). Description: Cholinergic receptor muscarinic 1 (CHRM1) small molecule agonists, cell-based qHTS assay (AID 1963589). Note: nearly all actives have a fitted effect of over 35% in size. The gist of the method: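 Homogeneous fluorescence calcium flux, agonist mode. Human M1-expressing CHO cells; compound dosed at 15 concentrations, three independent runs; signal sampled every 1 sec.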

The target of assay [11] is D(2) dopamine receptor (Homo sapiens) (UniProt P14416). Description: Dopamine D2 receptor (DRD2) small molecule agonists, cell-based qHTS assay (AID 1963594). Note: nearly all actives have a fitted effect of over 35% in size. In a few lines: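 cAMP accumulation in DRD2-HEK293 cells measured by HTRF after 1 h detection; compounds added 10 min before NKH477 (200nM […]) forskolin-analogue stimulation, 30 min at room temperature, with Ro20-1724 present at 0.1 mM final.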
Chain of D(2) dopamine receptor (Homo sapiens) (P14416 whole entry, looked up): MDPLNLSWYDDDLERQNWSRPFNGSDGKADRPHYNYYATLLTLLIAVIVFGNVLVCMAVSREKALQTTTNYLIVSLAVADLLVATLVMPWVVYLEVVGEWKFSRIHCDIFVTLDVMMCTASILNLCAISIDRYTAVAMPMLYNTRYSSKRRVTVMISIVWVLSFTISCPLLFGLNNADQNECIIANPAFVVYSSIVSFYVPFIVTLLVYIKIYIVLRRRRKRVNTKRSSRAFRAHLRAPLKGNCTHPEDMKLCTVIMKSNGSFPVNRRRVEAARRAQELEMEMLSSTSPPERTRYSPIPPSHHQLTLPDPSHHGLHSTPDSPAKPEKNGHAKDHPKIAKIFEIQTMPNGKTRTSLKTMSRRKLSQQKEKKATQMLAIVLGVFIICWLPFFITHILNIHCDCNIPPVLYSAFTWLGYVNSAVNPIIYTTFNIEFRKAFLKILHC

For assay [12] the target is unchanged. Description: Dopamine D2 receptor (DRD2) small molecule antagonists, cell-based qHTS assay (AID 1963595; active = well fitted inhibition curve with a large enough effect in the signal ratio in the repeat runs, with a control signal flat; the % refers to the signal ratio; note: potency is the fitted concentration of half-maximal effect). The gist of the method: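 Cells were plated and grown for 24 h at 37 °C. Ro20-1724 (0.1 mM final) went in first, then compound for 10 min. NKH477 (200 nM) with quinpirole (12 nM) followed for 30 min at RT, then HTRF detection reagents for 1 h.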
A short description of assay [13]: p53 small molecule agonists, cell-based qHTS assay with rat liver microsomes: qHTS cell viability counter screen (AID 1963580). Note: nearly all actives have a fitted effect of over 45% in size. Note: potency is the fitted concentration of half-maximal effect. The gist of the method:
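Cytotoxicity counter screen: intracellular ATP read by CellTiter-Glo luminescence in the p53 reporter wells. HCT-116 p53RE-bla cells were treated for 16 h at 37 C alongside rat liver microsomes and NADPH, each 0.5 mg/mL final.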

A short description of assay [14]: p53 small molecule agonists, cell-based qHTS assay: qHTS cell viability counter screen (AID 1963581). Note: nearly all actives have a fitted effect of over 45% in size. Note: potency is the fitted concentration of half-maximal effect. In a few lines:
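ATP content measured by luminescence in HCT-116 p53RE-bla cells treated 16 h at 37 C, same wells as the reporter screen.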

The target of assay [15] is Beta-2 adrenergic receptor (Homo sapiens) (UniProt P07550). In words: Adrenergic beta2 receptor (ADRB2) small molecule antagonists, cell-based qHTS assay (AID 1963592). Note: nearly all actives have a fitted effect of over 50% in size. Note: potency is the fitted concentration of half-maximal effect. The gist of the method: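 Assay format: CHO-ADRB2 cells, 18-20hr seeding at 37C/5% CO2, then compound plus 1nM isoproterenol agonist mix for 0.5hr RT. Homogeneous time-resolved fluorescence cAMP detection after 1hr, expressed as 665/615 nm ratio.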
Chain of Beta-2 adrenergic receptor (Homo sapiens) (P07550 whole entry, looked up): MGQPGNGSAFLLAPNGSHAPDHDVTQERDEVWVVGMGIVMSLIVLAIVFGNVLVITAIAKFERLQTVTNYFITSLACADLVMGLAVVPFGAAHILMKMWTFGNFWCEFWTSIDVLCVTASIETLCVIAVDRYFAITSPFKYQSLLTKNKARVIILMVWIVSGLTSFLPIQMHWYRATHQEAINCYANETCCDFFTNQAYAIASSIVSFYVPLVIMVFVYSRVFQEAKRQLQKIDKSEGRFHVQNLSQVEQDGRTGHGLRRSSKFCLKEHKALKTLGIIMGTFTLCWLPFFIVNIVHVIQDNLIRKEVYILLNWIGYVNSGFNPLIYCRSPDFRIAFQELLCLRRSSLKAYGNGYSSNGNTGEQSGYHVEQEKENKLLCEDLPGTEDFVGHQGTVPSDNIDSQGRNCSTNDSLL

For assay [16], the target named is Muscarinic acetylcholine receptor M1 (Homo sapiens) (UniProt P11229). Description: Cholinergic receptor muscarinic 1 (CHRM1) small molecule antagonists, cell-based qHTS assay (AID 1963588). Note: nearly all actives have a fitted effect of over 40% in size. The gist of the method: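 Compounds were tested at 15 concentrations in three independent runs. Dye-loaded CHRM1-CHO cells were exposed 5 min at room temperature before stimulation by acetylcholine added at 50nM. Intracellular calcium was read kinetically on FDSS for 3 min.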
Chain of Muscarinic acetylcholine receptor M1 (Homo sapiens) (P11229 whole entry, looked up): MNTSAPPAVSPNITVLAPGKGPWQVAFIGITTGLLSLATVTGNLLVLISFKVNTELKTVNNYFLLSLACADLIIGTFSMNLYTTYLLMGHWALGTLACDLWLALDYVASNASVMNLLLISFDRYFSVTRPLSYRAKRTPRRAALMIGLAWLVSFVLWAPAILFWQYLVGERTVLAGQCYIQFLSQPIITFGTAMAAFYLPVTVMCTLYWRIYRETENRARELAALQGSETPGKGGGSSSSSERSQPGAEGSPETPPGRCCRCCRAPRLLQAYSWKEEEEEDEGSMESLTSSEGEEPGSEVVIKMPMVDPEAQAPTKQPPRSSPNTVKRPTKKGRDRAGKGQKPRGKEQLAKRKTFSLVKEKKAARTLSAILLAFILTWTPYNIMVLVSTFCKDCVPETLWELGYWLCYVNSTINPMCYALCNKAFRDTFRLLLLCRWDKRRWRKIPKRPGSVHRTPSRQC

A short description of assay [17]: cAMP Responsive Elements (CRE) small molecule agonists, cell-based qHTS assay (AID 1963590). The gist of the method:
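HEK 293T cells stably bearing CRE-bla were plated at 2,000 cells per well and rested 18 h. Compounds, positive controls or DMSO were added for 3 h at 37 C. LiveBLAzer B/G substrate was then loaded for 2 h at room temperature.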

A short description of assay [18]: cAMP Responsive Elements (CRE) small molecule antagonists, cell-based qHTS assay (AID 1963591; active = well fitted inhibition curve with a large enough effect in the signal ratio in the repeat runs, not every such curve was filed as active; the % refers to the signal ratio). The gist of the method: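 First, CRE-bla HEK293T cells settled 18 h at 37 C. Next, compound and 0.25 uM final NKH477 were applied for 3 h. Last, LiveBLAzer B/G substrate was loaded for 2 h at room temperature.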
Assay [19] is described as follows: p53 small molecule agonists, cell-based qHTS assay (AID 1963582; active = well fitted activation curve with a large enough effect in the signal ratio in the repeat runs, not every such curve was filed as active; the % refers to the signal ratio). The gist of the method: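 16 h compound exposure (37 C) of p53 response element–bla cells, preceded by 5 h recovery at 37 C/5% CO2; read-out via LiveBLAzer B/G FRET substrate, 2 h RT, fluorescence intensity.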

Chain of Gonadotropin-releasing hormone receptor (Homo sapiens) (P30968 whole entry, looked up): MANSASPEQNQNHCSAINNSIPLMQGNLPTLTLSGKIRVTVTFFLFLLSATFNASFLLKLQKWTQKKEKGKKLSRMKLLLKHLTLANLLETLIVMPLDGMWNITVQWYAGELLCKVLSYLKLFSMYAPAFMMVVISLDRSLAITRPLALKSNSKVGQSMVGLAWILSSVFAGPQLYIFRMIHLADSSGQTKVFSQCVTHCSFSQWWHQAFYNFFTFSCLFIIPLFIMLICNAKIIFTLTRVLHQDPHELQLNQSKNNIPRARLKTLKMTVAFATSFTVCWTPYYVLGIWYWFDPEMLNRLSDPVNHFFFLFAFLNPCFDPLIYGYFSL
Chain of 5-hydroxytryptamine receptor 2A (Homo sapiens) (P28223 whole entry, looked up): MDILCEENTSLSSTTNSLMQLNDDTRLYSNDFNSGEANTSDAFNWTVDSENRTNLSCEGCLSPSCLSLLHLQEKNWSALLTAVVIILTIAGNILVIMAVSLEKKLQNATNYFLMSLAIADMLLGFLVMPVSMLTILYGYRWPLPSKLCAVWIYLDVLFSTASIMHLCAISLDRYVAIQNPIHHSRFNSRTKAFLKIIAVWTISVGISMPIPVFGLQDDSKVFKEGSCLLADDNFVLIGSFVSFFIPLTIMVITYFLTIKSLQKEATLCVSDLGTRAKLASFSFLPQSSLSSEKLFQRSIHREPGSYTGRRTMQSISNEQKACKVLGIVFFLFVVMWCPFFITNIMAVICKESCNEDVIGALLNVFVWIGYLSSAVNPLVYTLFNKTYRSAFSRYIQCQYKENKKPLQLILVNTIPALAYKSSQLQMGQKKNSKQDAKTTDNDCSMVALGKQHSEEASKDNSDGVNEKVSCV
Chain of KiSS-1 receptor (Homo sapiens) (Q969F8 whole entry, looked up): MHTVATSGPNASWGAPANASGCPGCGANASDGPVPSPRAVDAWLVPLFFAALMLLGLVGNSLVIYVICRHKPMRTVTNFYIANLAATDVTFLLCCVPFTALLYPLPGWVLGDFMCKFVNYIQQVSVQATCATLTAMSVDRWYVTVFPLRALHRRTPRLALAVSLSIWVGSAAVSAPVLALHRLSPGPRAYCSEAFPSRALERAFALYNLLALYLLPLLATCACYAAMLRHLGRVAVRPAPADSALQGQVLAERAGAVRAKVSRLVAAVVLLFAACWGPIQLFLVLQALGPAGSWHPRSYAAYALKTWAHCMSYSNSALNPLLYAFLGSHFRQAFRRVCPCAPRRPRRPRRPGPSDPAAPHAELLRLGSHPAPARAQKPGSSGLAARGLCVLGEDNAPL

For `O=[N+]([O-])c1ccc(Nc2ccccc2)cc1`, the Potency is 61.6 µM (active) in assay [1]; 16.9 µM (active) and 16.8 µM (active) in [8]. For the same compound, the Potency result in assay [2], in assay [3], in assay [4], in assay [5], in assay [6] and in assay [7] was “inactive” throughout. Besides, the Potency result in [9], in assay [10], in assay [11] and in assay [12] was “inactive” in each case.

With `CCC[CH2][Sn]([CH2]CCC)([CH2]CCC)[O]C(=O)c1ccccc1`, the Potency in assay [1] was 1.09 µM (active); in assay [2], 4.9 µM (active); in assay [3], 19.5 µM (active); in assay [7], 3.24 µM (active); in [13], 4.58 µM (active); in assay [14], 1.62 µM (active). Moreover, the Potency was 1.33 µM (active) in assay [8], 21.9 µM (active) in assay [9], 0.864 µM (active) in [15] and 4.86 µM (active) in [12]. Also, the Potency entry in [4], in [5], in [6] and in assay [11] was “inactive” each time.

Take `Cl/C=C\Cl`: the Potency result in [1], in assay [2], in assay [3], in assay [4], in assay [5] and in [6] was “inactive” throughout. Moreover, the Potency result in [13], in assay [8], in assay [9], in [16], in assay [10] and in [17] was “inactive” throughout. In addition, the Potency result in [18], in [15], in [11] and in assay [12] was “inactive” each time.

On to `C[C@@H]1CC[C@H]2[C@@H](C)C(=O)O[C@@H]3O[C@@]4(C)CC[C@@H]1[C@]32OO4`, for which the Potency result in assay [1], in assay [2], in [3], in assay [4], in assay [5] and in assay [6] was “inactive” each time. In addition, the Potency entry in assay [7], in [13], in assay [14], in [17], in assay [18] and in assay [15] was “inactive” each time. The Potency entry in assay [11] and in assay [12] was “inactive” in each case.

`Oc1ccc2ccc3cccc4ccc1c2c34`: the Potency entry in assay [1], in [2], in assay [3], in assay [4], in assay [5] and in [7] was “inactive” throughout. The Potency entry in [13], in [14], in [19], in assay [8], in assay [9] and in assay [16] was “inactive” throughout. For the same compound, the Potency entry in [10] and in assay [17] was “inactive” throughout.

With `Clc1ccc(CSC(Cn2ccnc2)c2ccc(Cl)cc2Cl)cc1` (configuration not stated), in [1], the Potency is 29.8 µM (active). Besides, the Potency entry in [2], in assay [3], in assay [4], in [5], in assay [6] and in assay [13] was “inactive” each time. Further, the Potency entry in [17], in [15], in [11] and in assay [12] was “inactive” each time.

As for `COc1cccc([C@@]2(O)CCCC[C@@H]2CN(C)C)c1`, the Potency entry in assay [1], in assay [2], in assay [3], in [4], in [5] and in assay [6] was “inactive” each time. Further, the Potency entry in assay [7], in assay [13], in [19], in assay [17], in assay [15] and in assay [11] was “inactive” each time. In addition, the Potency entry in assay [12] is “inactive”.

With `Cc1cc(=O)[nH]o1`, the Potency entry in [1], in assay [2], in assay [3], in assay [4], in [5] and in [7] was “inactive” in each case. Further, the Potency entry in assay [13], in assay [14], in assay [19], in assay [8], in assay [9] and in [16] was “inactive” throughout. Also, the Potency result in assay [10], in [17], in assay [18], in assay [15], in assay [11] and in [12] was “inactive” each time.

The values are drawn from PubChem BioAssay (Tox21).
